Most compounds without a hit are left out; they make up all but 1.6% or so of the library.
KCNQ2 block = blocks the rat KCNQ2 potassium channel; CHO-K1 KCNQ2, FluxOR thallium flux, 20 min; stronger effect = lower value; hit rate 1.1% among 310,000; O88943; B-score at 10 µM; AID 2156;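 active = fluorescence ratio B-score at most minus 3 library SDs, with starting brightness B-score within 2 library SDs, cut at about -5.5 in these data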
KCNQ2 pot = potentiators of rat KCNQ2 potassium channel. O88943. CHO-K1 KCNQ2, FluxOR thallium flux fluorescence; stronger effect = higher value. B-score at 10 µM. hit rate 0.54% among 310,000. AID 2239;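 active = fluorescence ratio B-score at least 3 SD of library B-scores, with initial fluorescence B-score within 3 of them, cut at about 5.3 in these data; same plate scores as AID 2156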;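 note: B-score of peak minus minimum over baseline fluorescence ratio after K+ and Tl+ stimulus; positive B-score means potentiation of KCNQ2 with more thallium influx and brighter signal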
Kir21 conf inh = confirmation of mouse Kir2.1 potassium channel inhibitors | shares compounds with KCNQ2 pot | Kir2.1-expressing cells, FluxOR thallium flux fluorescence; stronger effect = lower value | Tl flux remaining, % of negative control (stronger effect = lower value), % at 10 µM | hit rate 41% among 2,300;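 active = Primary-screen hit whose thallium flux fell at least 3 control SD below untreated wells in both duplicates, with normal baseline fluorescence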;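 note: 0% = blank wells without stimulus and 100% = stimulated no-compound controls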
HEK293 ctr = alters thallium flux in parental HEK293 cells, Kir2.1 counter-screen; FluxOR signal as % of negative control (100 = no effect), % at 10 µM; hit rate 19% among 2,300; shares compounds with KCNQ2 pot; FluxOR thallium flux fluorescence; 0% = unstimulated blank wells; AID 2105;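 active = dye signal at least 3 control SD above or below untreated wells in both duplicates, raw fluorescence within 3, either direction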;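 note: percent is based on the flux ratio of peak minus minimum fluorescence over baseline F0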
CHO-K1 ctr = counter-screen for KCNQ2 potentiators: effect in parental CHO-K1 cells. activity increase over 3SD of controls, % at 10 µM. AID 2282. shares compounds with KCNQ2 pot. hit rate 43% among 1,200. FluxOR thallium flux fluorescence; zero = vehicle mean+3SD, 100% = vehicle-minus-blank window;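 active = signal rise of at least 3 SD above the untreated control mean, in both duplicate wells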;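 note: counter screen of KCNQ2 potentiator hits so any rise reflects channel-independent effects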
KCNQ1 pot spec = tests whether KCNQ2 potentiators also act on human KCNQ1; shares compounds with KCNQ2 pot; hit rate 28% among 1,200; activation over 3SD threshold, % at 10 µM; CHO KCNQ1 stable, FluxOR thallium flux fluorescence; beyond 3SD, as % of vehicle-control signal;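 active = fluorescence ratio rise of at least 3 SD of vehicle wells above their mean, in both replicate wells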;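 note: 0% = vehicle mean plus 3 SD and 100% = vehicle minus unstimulated blank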
Target sequence (P51787 whole entry, looked up): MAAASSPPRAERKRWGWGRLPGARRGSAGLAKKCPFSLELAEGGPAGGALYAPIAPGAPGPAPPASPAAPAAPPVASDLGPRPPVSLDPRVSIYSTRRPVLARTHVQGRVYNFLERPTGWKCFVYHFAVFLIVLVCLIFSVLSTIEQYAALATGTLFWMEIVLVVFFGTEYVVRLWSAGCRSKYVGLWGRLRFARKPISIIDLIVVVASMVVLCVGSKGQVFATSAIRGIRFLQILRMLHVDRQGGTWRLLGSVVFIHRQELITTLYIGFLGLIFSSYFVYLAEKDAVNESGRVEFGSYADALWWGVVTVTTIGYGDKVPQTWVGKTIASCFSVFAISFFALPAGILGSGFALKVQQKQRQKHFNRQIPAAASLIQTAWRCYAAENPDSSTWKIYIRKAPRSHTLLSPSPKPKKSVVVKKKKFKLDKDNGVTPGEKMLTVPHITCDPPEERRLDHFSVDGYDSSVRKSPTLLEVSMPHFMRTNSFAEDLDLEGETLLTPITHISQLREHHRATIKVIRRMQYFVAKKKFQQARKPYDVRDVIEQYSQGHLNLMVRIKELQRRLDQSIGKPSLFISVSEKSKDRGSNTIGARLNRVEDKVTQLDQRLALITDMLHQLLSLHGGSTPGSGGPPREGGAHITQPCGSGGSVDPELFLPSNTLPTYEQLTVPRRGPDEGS
KCNQ2 pot confirm = rat KCNQ2 channel potentiator confirmation. AID 2287. potentiation, less the hit threshold, % at 10 µM. hit rate 68% among 1,200. CHO-KCNQ2 cells, FluxOR thallium flux fluorescence. shares compounds with KCNQ2 pot;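 active = fluorescence ratio rising 3 SD or more over the vehicle control mean in both replicates, plus primary screen hit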;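 note: peak minus minimum thallium fluorescence divided by baseline after K/Tl stimulus; 0% = vehicle mean plus 3 SD and 100% = vehicle minus unstimulated blank difference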
Kir2-1 sel = selectivity of KCNQ2 potentiators: effect on mouse Kir2.1. shares compounds with KCNQ2 pot. HEK293 Kir2.1, FluxOR thallium flux fluorescence. activity over 3SD threshold, % at 10 µM. hit rate 2% among 1,200. AID 2345;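 active = fluorescence ratio rise of at least 3 SD above the vehicle-control mean, seen in both replicates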;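 note: 0% = vehicle mean plus 3 SD and 100% = vehicle minus no-stimulus blank window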
KCNQ2 W236L pot = KCNQ2 potentiators acting on retigabine-insensitive rat KCNQ2 W236L mutant. shares compounds with KCNQ2 pot. CHO KCNQ2-W236L, automated patch clamp current. current increase over 3SD of negative controls (%), stronger effect = higher value, % at 25 µM. hit rate 10% among 940;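 active = current increase at least 3 SD of the untreated controls above them in both duplicate recordings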
The depositor's hits bear a star; i = inactive; . = no result given.

SMILES | KCNQ2 block | KCNQ2 pot | Kir21 conf inh | HEK293 ctr | others
Cc1n[nH]c(C)c1Cc1ccc(C(=O)O)cc1 | i | . | . | .
COC(=O)C1=C(C)N(Cc2ccccc2)C(=NCC(C)C)N[C@H]1c1ccccc1 | i | . | i | i
CCOc1ccc(NC(=S)NC(=O)c2ccco2)cc1 | i | 7.8* | i | 163%* | CHO-K1 ctr=-8;KCNQ1 pot spec=38*;KCNQ2 pot confirm=23*;Kir2-1 sel=-19;KCNQ2 W236L pot=i
O=C(Nc1ccccc1F)c1cc(-c2ccco2)nc2ccccc12 | i | 0.04 | . | .
c1ccc(-c2nccc3ccccc23)cc1 | i | 0.17 | . | .
COc1ccc2ccccc2c1CN(C)Cc1ccccc1 | i | 1.7 | . | .
CCCOc1ccc(C(=O)OCCN2CCCCC2)c(O)c1 | i | 0.06 | . | .
C=CCc1ccc(OCCN2CCc3ccccc3C2)c(OC)c1 | i | 0.84 | 20%* | i
COc1cc(CNc2cccc(F)c2)cc(Br)c1O | i | 11* | i | i | CHO-K1 ctr=2.4*;KCNQ1 pot spec=-8;KCNQ2 pot confirm=-6;Kir2-1 sel=-23
CN(c1ccccc1)S(=O)(=O)c1cc(Cl)ccc1Cl | i | . | . | .
O=C(Nc1ccccc1)c1cc(S(=O)(=O)N2CCSCC2)ccc1Cl | i | . | . | .
Cc1ccc(C(C)NC(=O)C2CCCC2)cc1C (configuration not stated) | i | 17* | i | i | CHO-K1 ctr=-1;KCNQ1 pot spec=-68;KCNQ2 pot confirm=55*;Kir2-1 sel=-36;KCNQ2 W236L pot=i
CCN(c1ccccc1)S(=O)(=O)c1ccc(C(=O)Nc2ccncc2)cc1 | i | 8.2* | i | i | CHO-K1 ctr=79*;KCNQ1 pot spec=-20;KCNQ2 pot confirm=9.8*;Kir2-1 sel=-57;KCNQ2 W236L pot=i
CCCOc1cccc(-c2cc(-c3n[nH]c(=S)n3CC)c3ccccc3n2)c1 | i | 26* | i | i | CHO-K1 ctr=115*;KCNQ1 pot spec=-20;KCNQ2 pot confirm=-20;Kir2-1 sel=-35
CC(C)(C)OC(=O)N[C@@H](CC(=O)OCc1ccccc1)C(=O)O | i | . | . | .
Cn1c(SCC(=O)Nc2ccccc2Br)nnc1-c1cnccn1 | i | 0.17 | . | .
Cc1cc(C)c2ccc(N)nc2c1O | i | 12* | i | i | CHO-K1 ctr=-1;KCNQ1 pot spec=-24;KCNQ2 pot confirm=12*;Kir2-1 sel=-36;KCNQ2 W236L pot=i
COc1ccc(CCC(C)NCCc2ccc(Cl)cc2Cl)cc1 (configuration not stated) | i | . | 16%* | i
Nc1ccc2nc(SCc3ccc([N+](=O)[O-])cc3)sc2c1 | i | . | . | .
COc1cc(CNCc2ccccn2)ccc1OCC(N)=O | i | 1.8 | . | .
Cc1ccc(C(=O)NCCN2C3=NC[C@@H](Cc4ccccc4)N3C[C@H]2Cc2ccc(O)cc2)cc1Br | i | . | 54%* | i
CCCc1cc(=O)[nH]c(SCC(=O)c2cc(C)n(CCOC)c2C)n1 | i | 0.18 | . | .
Cc1cc(C(=O)c2ccccc2)c(NC(=O)CCl)s1 | i | . | . | .
Cc1cc(S(=O)(=O)Nc2ccc3ccccc3c2)c(C)s1 | i | 0.87 | . | .
CN(C)c1nc(SCC(=O)Nc2ccc(Cl)c(Cl)c2)nc(N2CCOCC2)n1 | i | 1.5 | . | .
CC(=O)N1CCOc2ccc(S(=O)(=O)NCCc3ccc(C)cc3)cc21 | i | . | . | .
O=C(c1cc(COc2ccc(F)c(F)c2)on1)N1CCN(C/C=C/c2ccccc2)CC1 | i | . | . | .
NC(N)=N/N=C/c1ccc(OCc2ccccc2)c(OCc2ccccc2)c1 | i | . | . | .
CCc1nnc(SCC(=O)NCCC2=CCCCC2)nc1CC | i | . | . | .

High-throughput results (PubChem BioAssay)
